# ± gives the standard deviation of the averaged measurements.
# Test system: E. coli BW25113 marRABp lux reporter
# Test: promoter activity interaction Z-score (Lux/OD deviation from empty-vector control); higher = stronger promoter induction by the compound
# Method: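 E. coli BW25113 (wild type or ΔmarA/ΔsoxS/Δrob) carrying pTU175 luxCDABE promoter reporters was grown in LB in 384-well plates at 37°C with each of 94 compounds at 4 two-fold concentrations, in biological duplicates. Luminescence and OD600 were read every 30 min for 12 h and integrated as AUC over 8 h (0-8 h WT, 1-9 h mutants). Lux AUC was divided by OD AUC; the interaction score is the residual of a Huber robust fit of each promoter against the empty-vector control, then Z-transformed per promoter.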
Compound,"promoter activity interaction Z-score (0.038 µg/ml, genetic background: wild type)","promoter activity interaction Z-score (0.038 µg/ml, genetic background: ΔmarA)","promoter activity interaction Z-score (0.038 µg/ml, genetic background: Δrob)","promoter activity interaction Z-score (0.038 µg/ml, genetic background: ΔsoxS)","promoter activity interaction Z-score (0.076 µg/ml, genetic background: wild type)","promoter activity interaction Z-score (0.076 µg/ml, genetic background: ΔmarA)","promoter activity interaction Z-score (0.076 µg/ml, genetic background: Δrob)","promoter activity interaction Z-score (0.076 µg/ml, genetic background: ΔsoxS)","promoter activity interaction Z-score (0.15 µg/ml, genetic background: wild type)","promoter activity interaction Z-score (0.15 µg/ml, genetic background: ΔmarA)","promoter activity interaction Z-score (0.15 µg/ml, genetic background: Δrob)","promoter activity interaction Z-score (0.15 µg/ml, genetic background: ΔsoxS)","promoter activity interaction Z-score (0.3 µg/ml, genetic background: wild type)","promoter activity interaction Z-score (18 µg/ml, genetic background: wild type)","promoter activity interaction Z-score (18 µg/ml, genetic background: ΔmarA)","promoter activity interaction Z-score (18 µg/ml, genetic background: Δrob)","promoter activity interaction Z-score (18 µg/ml, genetic background: ΔsoxS)","promoter activity interaction Z-score (36.1 µg/ml, genetic background: wild type)","promoter activity interaction Z-score (36.1 µg/ml, genetic background: ΔmarA)","promoter activity interaction Z-score (36.1 µg/ml, genetic background: Δrob)","promoter activity interaction Z-score (36.1 µg/ml, genetic background: ΔsoxS)","promoter activity interaction Z-score (72.1 µg/ml, genetic background: wild type)","promoter activity interaction Z-score (72.1 µg/ml, genetic background: ΔmarA)","promoter activity interaction Z-score (72.1 µg/ml, genetic background: Δrob)","promoter activity interaction Z-score (72.1 µg/ml, genetic background: ΔsoxS)","promoter activity interaction Z-score (144.2 µg/ml, genetic background: wild type)","promoter activity interaction Z-score (144.2 µg/ml, genetic background: ΔmarA)","promoter activity interaction Z-score (144.2 µg/ml, genetic background: Δrob)","promoter activity interaction Z-score (144.2 µg/ml, genetic background: ΔsoxS)"
Cc1c(N)nc([C@H](CC(N)=O)NC[C@H](N)C(N)=O)nc1C(=O)N[C@H](C(=O)N[C@H](C)[C@@H](O)[C@H](C)C(=O)N[C@H](C(=O)NCCc1nc(-c2nc(C(=O)NCCC[S+](C)C)cs2)cs1)[C@@H](C)O)[C@@H](OC1OC(CO)C(O)C(O)C1OC1OC(CO)C(O)C(OC(N)=O)C1O)c1cnc[nH]1 (some centres undefined) [Bleomycin],-0.417 ± 0.23,-0.0394 ± 0.031,-0.132 ± 0.16,0.0622 ± 0.095,0.0986 ± 0.2,0.278 ± 0.39,0.331 ± 0.28,0.321 ± 0.053,0.24 ± 0.21,0.245 ± 0.13,0.652 ± 0.46,0.457 ± 0.048,2.68 ± 0.29,–,–,–,–,–,–,–,–,–,–,–,–,–,–,–,–
C[C@]12CC[C@H]3[C@@H](CCC4=CC(=O)CC[C@@]43C)[C@@H]1CC[C@@H]2O [Testosterone],–,–,–,–,–,–,–,–,–,–,–,–,–,-0.549 ± 0.28,-0.238 ± 0.15,-0.5774 ± 0.0046,-0.238 ± 0.058,-0.712 ± 0.027,-0.0596 ± 0.21,-0.24 ± 0.17,-0.368 ± 0.14,-0.654 ± 0.22,-0.0306 ± 0.33,-0.303 ± 0.014,-0.398 ± 0.14,-0.399 ± 0.038,-0.0772 ± 0.21,-0.448 ± 0.17,-0.258 ± 0.0049

# — the supplement of paper PMC12282887
